Laboratory results: PubChem BioAssay (NCATS)
Values without a mark were called inactive. For some assays here: Potency and affinity values are given separately. Activity calls are given as the source filed them.

Legend:
[1] = Ebola virus entry assay, green fluorescence channel
[2] = Ebola virus entry assay, blue channel fluorescence
[3] = Ebola virus entry assay, green fluorescence channel; remark: listed apart in the source
[4] = Ebola virus entry assay, ratio channel readout
[5] = Ebola virus entry assay, blue channel fluorescence; remark: listed apart in the source
[6] = Ebola virus entry assay, ratio channel
[7] = Ebola virus entry assay, reporter ratio channel; AC50: Channel type: primary unless noted; outcome: Channel type: primary unless noted
[8] = Ebola virus entry reporter assay, green channel fluorescence
[9] = Ebola virus entry cell assay, ratio channel
[10] = Ebola virus entry assay, blue channel (ratio component)
[11] = Immunotoxin (HA22) sensitization/mitigation study. Vehicle arm (PBS) (AID 1159510); conditions: cancer cells viability with PBS vehicle (HA22 study); series mostly up to 46.1 µM; note: potency is the fitted concentration of half-maximal effect
[12] = Immunotoxin (SS1P) sensitization/mitigation study. Vehicle arm (DMEM) (AID 1159513); conditions: cell viability with vehicle (DMEM); series mostly up to 46.1 µM; note: potency is the fitted concentration of half-maximal effect
Throughout, for efficacy: 0% is about no effect.

| Structure (SMILES) | efficacy [1] [%] | AC50 [2] | outcome [3] | outcome [4] | AC50 [5] | AC50 [6] | AC50 [7] | outcome [8] | AC50 [9] | AC50 [4] | outcome [7] | outcome [10] | outcome [2] | outcome [9] | Potency [11] | Potency [12] | outcome [6] |
| --- | --- | --- | --- | --- | --- | --- | --- | --- | --- | --- | --- | --- | --- | --- | --- | --- | --- |
| COc1cc2ncnc(Nc3ccc(F)c(Cl)c3)c2cc1OCCCN1CCOCC1 | 41.5 | 15.8 µM (active) | inactive | inactive | 2.82 µM (active) | 2.51 µM (active) | 2.51 µM (active) | inactive | 15.8 µM (active) |  |  |  |  |  |  |  |  |
| OCCN1CCN(CCCN2c3ccccc3Sc3ccc(Cl)cc32)CC1 | 88.4 | 6.31 µM (active) | inactive |  | 2.82 µM (active) | 2.24 µM (active) | 2.24 µM (active) |  | 5.62 µM (active) | 5.63 µM (active) |  |  |  |  |  |  |  |
| O[C@@H](CNC[C@H](O)[C@H]1CCc2cc(F)ccc2O1)[C@@H]1CCc2cc(F)ccc2O1 | -189 | 11.2 µM (active) | inactive | inactive | 7.94 µM (active) | 3.55 µM (active) | 3.55 µM (active) |  | 5.01 µM (active) |  |  |  |  |  |  |  |  |
| CCCNCC(O)COc1ccccc1C(=O)CCc1ccccc1 (stereo not drawn) | 86.9 | 11.2 µM (active) | inactive |  | 8.91 µM (active) | 7.94 µM (active) |  |  | 8.91 µM (active) | 8.92 µM (active) | inactive [Channel type: confirmation] | inactive |  |  |  |  |  |
| Cc1ccsc1C(=CCCN1CCC[C@@H](C(=O)O)C1)c1sccc1C | 57.2 |  | inactive | inactive | 35.5 µM (active) | 20 µM (active) | 20 µM (active) | inactive |  |  |  |  | inactive | inactive |  |  |  |
| CN1CCc2cccc3c2[C@H]1Cc1ccc(O)c(O)c1-3 | 61.6 |  | inactive | inactive | 28.2 µM (active) | 28.2 µM (active) | 28.2 µM (active) | inactive |  |  |  |  | inactive | inactive |  |  |  |
| COC(=O)[C@H]1[C@H]2C[C@@H]3c4[nH]c5cc(OC)ccc5c4CCN3C[C@H]2C[C@@H](OC(=O)c2cc(OC)c(OC)c(OC)c2)[C@@H]1OC | 32.6 |  | inactive | inactive | 31.6 µM (active) | 25.1 µM (active) | 25.1 µM (active) | inactive |  |  |  |  | inactive | inactive |  |  |  |
| Cc1nc(Nc2ncc(C(=O)Nc3c(C)cccc3Cl)s2)cc(N2CCN(CCO)CC2)n1 | 82.9 |  | inactive | inactive | 8.91 µM (active) | 7.94 µM (active) | 7.94 µM (active) | inactive | 28.2 µM (active) |  |  |  | inactive |  | 5.9 µM (active) | 20.9 µM (active) |  |
| OCCN1CCN(CCCN2c3ccccc3Sc3ccc(C(F)(F)F)cc32)CC1 | -98.3 |  | inactive | inactive | 3.55 µM (active) | 3.16 µM (active) | 3.16 µM (active) |  | 8.91 µM (active) |  |  |  | inactive |  |  |  |  |
| CN1CCN(CCCN2c3ccccc3Sc3ccc(Cl)cc32)CC1 | -144 |  | inactive | inactive | 7.08 µM (active) | 3.98 µM (active) | 3.98 µM (active) |  | 14.1 µM (active) |  |  |  | inactive |  |  |  |  |
| CC(N)C12CC3CC(CC(C3)C1)C2 (stereo not drawn) | 56.9 |  | inactive | inactive | 28.2 µM (active) | 28.2 µM (active) | 28.2 µM (active) |  |  |  |  |  | inactive | inactive |  |  |  |
| CN1CCN(C2=Nc3cc(Cl)ccc3Nc3ccccc32)CC1 | 95.2 |  | inactive | inactive | 15.8 µM (active) | 14.1 µM (active) | 14.1 µM (active) | inactive |  |  |  |  | inactive | inactive |  |  |  |
| CC[C@]1(O)C[C@H]2CN(CCc3c([nH]c4ccccc34)[C@@](C(=O)OC)(c3cc4c(cc3OC)N(C=O)[C@H]3[C@@](O)(C(=O)OC)[C@H](OC(C)=O)[C@]5(CC)C=CCN6CC[C@]43[C@@H]65)C2)C1 | 37.5 |  | inactive | inactive | 0.282 µM (active) |  |  |  | 0.112 µM (active) |  | inactive [Channel type: confirmation] | inactive | inactive |  |  |  | inactive |
| O=C1c2cccc3c2[C@H](CCC3)CN1[C@@H]1CN2CCC1CC2 | 37.7 |  | inactive | inactive | 20 µM (active) | 28.2 µM (active) | 28.2 µM (active) | inactive |  |  |  |  | inactive | inactive |  |  |  |
| CC(C)NCC(O)COc1ccc(CCOCC2CC2)cc1 (stereo not drawn) | 65 |  | inactive | inactive | 14.1 µM (active) | 11.2 µM (active) | 11.2 µM (active) |  | 15.8 µM (active) |  |  |  | inactive |  |  |  |  |
| Cc1ccc(NC(=O)c2ccc(CN3CCN(C)CC3)cc2)cc1Nc1nccc(-c2cccnc2)n1 | 71.5 |  | inactive | inactive | 22.4 µM (active) | 12.6 µM (active) | 12.6 µM (active) | inactive | 28.2 µM (active) |  |  |  | inactive |  |  |  |  |
| COc1cc2c(c(OC)c1OC)-c1ccc(OC)c(=O)cc1[C@@H](NC(C)=O)CC2 | -81.3 | 0.316 µM (active) | inactive |  | 22.4 µM (active) | 0.316 µM (active) |  |  | 0.316 µM (active) | 0.32 µM (active) | inactive [Channel type: confirmation] | inactive |  |  |  |  |  |
| COc1cc2c(cc1OC)C(=O)C(CC1CCN(Cc3ccccc3)CC1)C2 (stereo not drawn) | 108 |  | inactive | inactive | 35.5 µM (active) | 22.4 µM (active) | 22.4 µM (active) | inactive |  |  |  |  | inactive | inactive |  |  |  |
